High-throughput results as filed in PubChem BioAssay.
Most compounds without a hit are left out; they make up all but 3.4% or so of the library.
RGS12 GoLoco inh = qHTS Assay for Inhibitors of RGS12 GoLoco Motif Activity (Red Fluorophore) | Gai1:RGS12 GoLoco peptide FP, rhodamine, 10 min | AID 880, 2007 | Potency, µM (series often up to 61.6 µM), without a hit: at the highest dose activity, negative = inhibition, usual class: inhibitors | 230,000 tested, 0.44% active | Guanine nucleotide-binding protein G(i) subunit alpha-1 (Homo sapiens), P63096; active = well fitted inhibition curve with a large enough effect, not every such curve was filed as active; inactive = no such curve, though single readings can be large or run the other way; note: nearly all actives have a fitted effect of over 30% in size
Target sequence (P63096 whole entry, looked up): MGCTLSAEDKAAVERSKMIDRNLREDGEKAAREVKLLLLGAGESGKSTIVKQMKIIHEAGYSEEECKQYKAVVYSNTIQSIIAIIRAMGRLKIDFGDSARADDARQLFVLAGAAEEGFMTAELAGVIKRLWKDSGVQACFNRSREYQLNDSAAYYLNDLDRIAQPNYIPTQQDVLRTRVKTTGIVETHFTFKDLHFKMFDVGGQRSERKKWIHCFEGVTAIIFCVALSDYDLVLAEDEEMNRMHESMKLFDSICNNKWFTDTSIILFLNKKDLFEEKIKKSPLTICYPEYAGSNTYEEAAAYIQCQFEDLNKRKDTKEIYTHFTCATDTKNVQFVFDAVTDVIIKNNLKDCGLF
KDM4E inh = qHTS Assay for Inhibitors of Human Jumonji Domain Containing 2E (JMJD2E). Lysine-specific demethylase 4E (Homo sapiens), B2RXH2. Potency, µM (doses to about 57.1 µM), for the others: at the highest dose activity change, negative = inhibition, usual class: inhibitors. JMJD2E catalytic domain, FDH-coupled NADH fluorescence (FDH is formaldehyde dehydrogenase). 230,000 tested, 1.6% active; active = well fitted inhibition curve with a large enough effect, not every such curve was filed as active; inconclusive = small, poorly fitted or top-dose-only effect, or another doubt; inactive = no such curve, though single readings can be large or run the other way;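 note: 0% = wells with enzyme and -100% = buffer wells without enzyme; nearly all actives have a fitted effect of over 50% in size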
Tau fibril FP = qHTS for Inhibitors of Tau Fibril Formation, Fluorescence Polarization. Microtubule-associated protein tau (Homo sapiens), P10636. K18 P301L tau heparin fibrillization, Alexa594 FP, 6 h. Potency, µM (series often up to 57.7 µM), for the others: at the top dose activity, negative = inhibition, hits mostly inhibitors. 280,000 tested, 0.39% active; note: nearly all actives have a fitted effect of over 55% in size
Target sequence (P10636 561-689 P618L limits assumed): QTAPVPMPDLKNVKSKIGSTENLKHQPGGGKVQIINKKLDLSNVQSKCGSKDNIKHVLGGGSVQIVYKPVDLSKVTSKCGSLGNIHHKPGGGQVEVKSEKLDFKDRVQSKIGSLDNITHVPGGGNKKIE
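Quantitative HTS format: compounds meet 15 uM recombinant K18 P301L tau and Alexa 594-tau tracer in 100 mM sodium acetate pH 7; 20 uM heparin triggers fibrillization at 37 C over 6 hr; FP gives the signal.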
Tau fluor counter = Counterscreen qHTS for Inhibitors of Tau Fibril Formation, Fluorescence Polarization; Potency, µM (series often up to 57.7 µM), for the others: at the highest dose activity change, negative = decrease; AID 1463, 2008; tau K18 P301L Alexa594 fluorescence, heparin fibrillization; 280,000 tested, 0.93% active; note: nearly all actives have a fitted effect of over 55% in size
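Human tau K18 P301L (15 uM unlabeled, 0.24 uM Alexa 594-labeled) in 100 mM sodium acetate pH 7 with 20 uM heparin, 6 hr at 37 C. ThT 30 uM added, 1 hr ambient; Alexa 594 FP and total fluorescence read at 555/632 nm.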
Tau fibril ThT = qHTS for Inhibitors of Tau Fibril Formation, Thioflavin T Binding | recombinant tau K18 P301L, heparin-induced fibrillization, ThT fluorescence | Potency, µM (top dose mostly 57.4 µM), for the others: top-dose activity, negative = inhibition, usual class: inhibitors | 270,000 tested, 2.1% active | AID 1460, 2008; note: nearly all actives have a fitted effect of over 55% in size
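ThT emission at 510 nm, taken 1 hr after adding 30 uM dye, quantifies aggregates formed when 20 uM heparin acts on human tau K18 P301L for 6 hr at 37 C.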
* = called active by the depositor; ? = inconclusive; . = no result shown; ! = repeats disagree; [ ] = dose if it differs, or a comment. Unless noted, calls come from the whole dose curve; as a rule, active = well fitted curve in the direction sought with a large enough effect; inconclusive = small, poorly fitted or top-dose-only effect, or another doubt; inactive = no such curve, though single readings can be large; an effect the other way counts as inactive or inconclusive. Unless noted, % is set by controls: 0 for no effect and ±100 for the full control effect; potency is the fitted concentration of half-maximal effect.

SMILES	RGS12 GoLoco inh	KDM4E inh	Tau fibril FP	Tau fluor counter	Tau fibril ThT
Cn1nc(-c2ccc(Cl)cc2)nc2c(=O)n(C)c(=O)nc1-2	-8%	?	?	-16%	8.9µM*
CC1=C([N+](=O)[O-])C(c2ccccc2)C2=C(N1)c1ccccc1C2=O (stereo not drawn)	49%	-5%	-1%	16µM*[quencher]	16µM*
CCNc1ccc(Br)cc(C(=O)/C=C/c2ccc3c(c2)OCO3)c1=O	28%	14µM*	?	?	11µM*
O=C(N/N=C/c1ccc(N2CCOCC2)o1)c1cccc([N+](=O)[O-])c1	-22%	4%	?	-20%	8.9µM*
CCOc1ccc(-n2c(O)cc(=O)[nH]c2=O)cc1	4%	3%	?	?	.
COc1ccc(CNC(=O)Cn2c(=O)ccc3cc(S(=O)(=O)N4CCCC4)ccc32)cc1	.	.	3%	-2%	0%
Cc1ccc(NS(=O)(=O)c2ccc(N3CCN(c4ccc(O)cc4)CC3)c([N+](=O)[O-])c2)c(C)c1	-15%	-6%	8%	11µM*[quencher]	14µM*
Oc1ccc(C2CNCc3sccc32)cc1O (stereo not drawn)	-7%	25µM*	-4%	-12%	?
CCCN1C(=O)/C(=C/c2c(N3CCNC(=O)C3CC(=O)OCC)nc3c(C)cccn3c2=O)SC1=S (stereo not drawn)	130%	1%	-12%	3%	13µM*
Cc1cccc(NC(=O)CC2Nc3cccc4cccc(c34)NC2=O)c1 (stereo not drawn)	2%	?	1%	8.9µM*[quencher]	?
CC(C)COCC(CN(Cc1ccccc1)c1ccccc1)N1CCCC1 (stereo not drawn)	11µM*!	14µM*!	-9%	-22%	?
CC(N)=NCCCC[C@H](N)C(=O)O	-1%	-16%	1%	-2%	-5%
COc1ccc2nc(C)cc(Nc3ccc(Cl)c(Cl)c3)c2c1	.	.	1%	-24%	17%
O=C(Cn1c(=O)n(Cc2ccco2)c(=O)c2ccc(C(=O)NC3CCCC3)cc21)Nc1ccc(F)cc1	.	.	16µM*	?	?
Cc1ccc(C)c(N2CCN(C(=O)c3c(C)oc4nc(C)nc(N5CCOCC5)c34)CC2)c1	.	.	-2%	-5%	-8%
Oc1ccc(NCc2ccc(OCc3ccccc3Cl)cc2)cc1	.	.	?	7.9µM*[quencher]	14µM*
Cc1ccc(NC(=O)CCC(=O)N2CCSc3ccccc32)cc1	.	.	-4%	-11%	3%
Cc1cc(NC(=O)CN(C)S(=O)(=O)c2ccc3c(c2)CCC(=O)N3)ccc1Br	.	.	-8%	-27%	-14%
O=C(CCCCCNC(=O)c1ccccc1)N/N=C/c1ccco1	6%	-2%	-4%	-3%	-7%
O=[N+]([O-])c1cc(/C=N\Nc2nc(-c3ccccc3)cs2)ccc1O	-9%	-8%	?	10µM*[quencher]	3.2µM*
CN(Cc1cn[nH]c1-c1ccc2c(c1)OCO2)C1CCOCC1	12%	-3%	5%	12%	3%
CCCCCCNC(=O)N[C@H](C(=O)NCCC[C@H]1CN2C(=NC[C@H]2C)N1CCC(c1ccccc1)c1ccccc1)C(C)O (stereo partly drawn)	10µM*	20µM*	-7%	-4%	-16%
COC(=O)c1c(C)[nH]c(-c2csc(N)n2)c1C	37%	-22%	-13%	?	25µM*
COCCN=c1scc(-c2ccco2)n1/N=C/c1ccc(O)c(O)c1O	63%	22µM*	25µM*	?	13µM*
CCn1c2ccccc2c2cc(NC(=O)COC(=O)c3cccc(S(=O)(=O)NC)c3)ccc21	-13%	-12%	1%	10µM*[quencher]	?
COc1cc([N+](=O)[O-])cc(/C=N/NC(=O)Cn2nc(C)cc2C)c1O	4%	7.1µM*	7%	7%	?
CCn1c(=Nc2ccc(N3CCOCC3)cc2)ccc2ccccc21	0%	5%	5%	9%	-15%
